Data as given in PubChem BioAssay (Tox21).
Values without a mark were called inactive. Activity calls are given as the source filed them. Calls come from the whole dose curve; as a rule, active = well fitted curve in the direction sought with a large enough effect in the repeat runs; inconclusive = weak or mixed curves; inactive = flat fitted curve, though single readings scatter.

test: qHTS assay to test for compound auto fluorescence at 535 nm (green) in HEK293 cell free culture (AID 720682); details: cell-free medium, green autofluorescence 485/535 nm, stronger effect = higher value; series mostly up to 91.3 µM
From the text: U.S. Tox21 Program National Center for Advancing Translational Sciences [NCATS] NIH Chemical Genomics Center [NCGC] U.S. Environmental Protection Agency [EPA] National Institutes of Environmental Health Sciences [NIEHS] National Toxicology Program [NTP] U.S. Food and Drug Administration [FDA] Tox21 Assay Overview: Compound auto fluorescence often interferes with screening of the compound library against various biological targets and signaling pathways. Some of these compounds may have fluorophoric properties. Such properties may interfere with the assay outputs resulting in false positives and/or negatives. To decrease such complications and ensure the compound activities are relevant in terms of biological response, the Tox21 10K compound library was screened for auto fluorescence. From the fluorophores used as reporter signals in our screening assays, the auto fluorescence equivalencies of compounds against three fluorophores have been evaluated: Triamterene, Fluorescein and Rose Bengal sodium for blue, green and red fluorescence, respectively. The fluorescence intensities were measured using Excitation/Emission wavelengths at 405/460nm, 485/535nm and 540/590nm for blue, green and red labels, respectively. This assay includes the green fluorescence data.
Tox21 Assay Protocol Summary: 5 uL of culture medium (DMEM containing 10% FBS) per well was dispensed into black wall/clear bottom 1536-well plates using a Multidrop Combi Dispenser (ThermoFisher Scientific, Waltham, MA). After 23 nL compound or DMSO vehicle was transferred into assay plate by a pintool work station (Kalypsys, San Diego, CA), fluorescence intensities in the assay plates were measured by an Envision (PerkinElmer, Shelton, CT) plate reader using three labels for measuring blue, green and red fluorescence at […] 460, 535 and 590nm respectively.
% is set by controls: 0 for no effect and ±100 for the full control effect.

Row | Structure (SMILES) | outcome | activity change
1 | CCCC(C)(COC(N)=O)COC(=O)NC(C)C (stereo not given) | inactive | 
2 | CC(C)(C#N)C(C)(C)C#N | inactive | 
3 | O=C1c2ccccc2C(=O)N1SC(Cl)(Cl)Cl | inactive | 
4 | CCC1(C2=NCCN2)Cc2ccccc2O1 (stereo not given) | inactive | 
5 | CCOP(=O)(SC(C)CC)N1CCSC1=O (stereo not given) | inactive | 
6 | O=CC=O | inactive | 
7 | CC[N+]1(C)CCCC(OC(=O)C(O)(c2ccccc2)c2ccccc2)C1 (stereo not given) | inactive | 
8 | Cc1ccc(N)c(C)c1 | inactive | 
9 | CN[C@@H](C)[C@H](O)c1ccccc1 | inactive | 
10 | ClCc1ccccc1Cl | inactive | 
11 | C=C(C)C(=O)OCCCCOC(=O)C(=C)C | inactive | 
12 | CCCCC1C(=O)NC(=O)N(C2CCCCC2)C1=O (stereo not given) | inactive | 
13 | CC(Cc1ccccc1)NCc1ccccc1Cl (stereo not given) | inactive | 
14 | CCC(C)Cl (stereo not given) | inactive | 
15 | CCCBr | inactive | 
16 | CCC1(CCC(C)C)C(=O)NC(=O)NC1=O | inactive | 
17 | C[N+](C)(C)CC1CO1 (stereo not given) | inactive | 
18 | CC(C)(C)NCC(O)c1cc(Cl)c(N)c(C(F)(F)F)c1 (stereo not given) | inactive | 
19 | O=C(Cc1ccccc1)OCCc1ccccc1 | inactive | 
20 | C=CCN1C[C@H](C)N([C@H](c2ccc(C(=O)N(CC)CC)cc2)c2cccc(OC)c2)C[C@H]1C | inactive | 

Row | Structure (SMILES) | outcome | activity change
21 | C[C@@H]1C[C@@H]([C@H](O)CC2CC(=O)NC(=O)C2)C(=O)[C@@H](C)C1 | inactive | 
22 | CC(C)(c1ccccc1)c1cc(-n2nc3ccccc3n2)c(O)c(C(C)(C)c2ccccc2)c1 | inactive | 
23 | NC(=O)CF | inactive | 
24 | O=C1NC(=O)C(=O)C(=O)N1 | inactive | 
25 | C=CCOC(=O)C(C)(C)OC(=O)c1cc(-n2c(=O)cc(C(F)(F)F)n(C)c2=O)ccc1Cl | inactive | 
26 | CN1CC[C@]23c4c5ccc(O)c4O[C@H]2[C@@H](O)CC[C@H]3[C@H]1C5 | inactive | 
27 | CCSCc1ccccc1OC(=O)NC | inactive | 
28 | COC(=O)Cc1ccccc1 | inactive | 
29 | C1CCNCC1 | inactive | 
30 | COC1CC(=C(c2cccs2)c2cccs2)C[N+](C)(C)C1 (stereo not given) | inactive | 
31 | CON(C)C(=O)Nc1ccc(Cl)cc1 | inactive | 
32 | CCc1ccccc1N | inactive | 
33 | CCCCNC(=O)OCC#CI | inactive | 
34 | Clc1ccc2ccccc2c1 | inactive | 
35 | O=P(OCC(Br)CBr)(OCC(Br)CBr)OCC(Br)CBr (stereo not given) | inactive | 
36 | C[CH2][Hg][S]c1ccccc1C(=O)O | inactive | 
37 | Nc1c(Br)cc(Br)c2c1C(=O)c1ccccc1C2=O |  | 0.0661% [at 18.6 µM]
38 | NCCc1cc(O)c(O)cc1O | inactive | 
39 | C[C@]12CC[C@H]3[C@@H](CCC4=CC(=O)CC[C@@H]43)[C@@H]1CC[C@@H]2OC(=O)CCc1ccccc1 | inactive | 
40 | O=C1CC[C@@]2(O)[C@H]3Cc4ccc(O)c5c4[C@@]2(CCN3CC2CC2)[C@H]1O5 | inactive | 
